HT1080 IDH1KD tx: qHTS for induction of synthetic lethality in tumor cells producing 2HG: qHTS for the HT-1080-IDH1KD cell line; HT-1080 IDH1 knockdown viability, ATP luminescence, 48 h; Potency, µM (titrated, usually from 46.1 µM), actives largely listed as cytotoxic; hit rate 2% among 360,000; AID 686971, 2013
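IDH1KD HT-1080 cells, 750/well, RPMI + 5% FBS; compound pinned after 2 h settling; 48 h, 37 °C; CellTiter-Glo luminescence; % activity normalised to DMSO and no-cell wells; curves fitted, classed by r2 and efficacy.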
HT1080-NT tox: qHTS for induction of synthetic lethality in tumor cells producing 2HG: qHTS for the HT-1080-NT fibrosarcoma cell line; Potency, µM (top dose mostly 46.1 µM), most hits filed as cytotoxic; HT-1080-NT fibrosarcoma viability, CellTiter-Glo ATP luminescence, 48 h; hit rate 1.6% among 360,000;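 further: NT is the 2HG producing partner of a matched IDH1 knockdown line; nearly all actives have a fitted effect of over 55% in size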
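Fibrosarcoma NT cells, 750 per well in 5% FBS RPMI, were exposed to compound for 48 hours. Viability: CellTiter-Glo luminescence.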
KB-3-1 tox: qHTS assay for MDR1-selective chemotherapeutics: Primary screen using the parental adenocarcinoma cell KB-3-1; KB-3-1 viability, CellTiter-Glo ATP luminescence, 72 h; Potency, µM (top dose mostly 46.1 µM), usual class: cytotoxic; hit rate 1.4% among 400,000; further: nearly all actives have a fitted effect of over 60% in size
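Screening of KB-3-1 cells (DMEM, 10% FBS, phenol-red free) ran from lowest to highest compound concentration; after 72 h at 37 °C viability was read luminescently and curves fitted.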
KB-V1 cytotox: qHTS assay for MDR1-selective chemotherapeutics: Primary screen using the drug-selected MDR subline cells KB-V1. AID 1347076, 2019. Potency, µM (highest dose often 46.1 µM), most hits filed as cytotoxic. KB-V1 MDR cells viability, CellTiter-Glo, 72 h. hit rate 3.4% among 400,000; further: nearly all actives have a fitted effect of over 60% in size
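Cells of the MDR subline KB-V1 are plated, dosed with compound at multiple concentrations, and incubated 72 h at 37 degrees C; CellTiter-Glo is then added and luminescence read after 10 min.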
DT40 TDP1 no CPT: qHTS for Inhibitors of human tyrosyl-DNA phosphodiesterase 1 (TDP1): qHTS in cells in absence of CPT; AID 686978, 2013; DT40 Tdp1-/- hTDP1 cells, no CPT, ATP luminescence, 48 h; Potency, µM (series often up to 46.2 µM), actives largely listed as inhibitors; hit rate 15% among 420,000; further: nearly all actives have a fitted effect of over 55% in size
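Readout: luminescence from CellTiter-Glo after 30 min in the dark at RT. Cells: DT40 Tdp1-/- with stable hTDP1, 400/well. Exposure: compounds alone, ≥48 hr, 37 °C.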
TDP1 cell CPT: qHTS for Inhibitors of human tyrosyl-DNA phosphodiesterase 1 (TDP1): qHTS in cells in presence of CPT; chicken DT40 Tdp1-/-;hTDP1 cells + 20 nM CPT, ATP luminescence, 48 h; Potency, µM (top dose mostly 46.2 µM), most hits filed as inhibitors; hit rate 12% among 420,000; AID 686979, 2013; further: nearly all actives have a fitted effect of over 55% in size
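Chicken DT40 Tdp1-/- cells stably complemented with human TDP1 were seeded at 400 cells/well in medium containing 20 nM camptothecin, exposed to pin-transferred compounds, and grown at 37 °C for at least 48 hr. Viability was read as ATP luminescence.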
Each line names hits and unclear results; the compound was inactive in the other large screens. The list is not random: actives were taken first. Their share in the collection is about 19%. The call rests on the fitted dose curve; in most records, active means well fitted curve in the direction sought with a large enough effect; inconclusive means small, poorly fitted or top-dose-only effect, or another doubt; inactive means no such curve, though single readings can be large; an effect the other way counts as inactive or inconclusive.

O=C1NCCOC(=O)[C@@H](Cc2ccc(F)cc2)CC/C=C/C[C@H]1CC(=O)N(CCO)Cc1ccccc1	DT40 TDP1 no CPT inconclusive, TDP1 cell CPT 21µM
CCn1cc(CN(C)S(=O)(=O)c2ccc3ccccc3c2)c(C)n1	KB-V1 cytotox inconclusive, DT40 TDP1 no CPT 5.8µM, TDP1 cell CPT 5.2µM
O=C1NC(=O)C(=Cc2ccc(Oc3ccc([N+](=O)[O-])cc3)cc2)C(=O)N1	DT40 TDP1 no CPT inconclusive, TDP1 cell CPT inconclusive
COC(=O)C1=C(c2cc3ccccc3s2)C[C@@H]2CC[C@H]1N2C(=O)N1CCCC1	TDP1 cell CPT 4.6µM (no result: DT40 TDP1 no CPT)
CN1Cc2cccnc2N(C)Cc2cc(Cl)ccc21	KB-3-1 tox inconclusive, KB-V1 cytotox 16µM, TDP1 cell CPT inconclusive
CCN(CC)C(=O)[C@H]1C[C@H](CC(=O)NCC23CC4CC(CC(C4)C2)C3)C(=O)N2CCc3c([nH]c4cc(-c5ccco5)ccc34)[C@]12C	DT40 TDP1 no CPT inconclusive, TDP1 cell CPT inconclusive
COC(=O)C1=C(c2ccc(C(C)=O)cc2)C[C@@H]2CC[C@H]1N2C(=O)NCc1ccc(C(F)(F)F)cc1	DT40 TDP1 no CPT inconclusive, TDP1 cell CPT inconclusive
CC(C)CN1CCCC2(CCN(C(=O)Oc3ccccc3)CC2)C1	none (no result: HT1080 IDH1KD tx, HT1080-NT tox, KB-3-1 tox, KB-V1 cytotox)
COc1ccc(-n2nnnc2C(c2ccnc3ccccc23)N2CCC3(CC2)C(=O)NCN3c2ccccc2)cc1 (stereo unspecified)	HT1080 IDH1KD tx inconclusive, HT1080-NT tox inconclusive, KB-V1 cytotox inconclusive, DT40 TDP1 no CPT 23µM, TDP1 cell CPT inconclusive
Cc1ccc2c(c1)CC1(CN2C)C(=O)NC(=O)N(c2cc(C)ccc2C)C1=O (stereo unspecified)	none
CCCCN1C(=O)NC(=O)C2(Cc3cc(C)ccc3N(C)C2)C1=O (stereo unspecified)	DT40 TDP1 no CPT 13µM, TDP1 cell CPT inconclusive
FC(F)(F)c1ccc(-c2ccc3c(c2)CNCc2cnnn2-3)cc1	HT1080 IDH1KD tx inconclusive, HT1080-NT tox inconclusive, DT40 TDP1 no CPT inconclusive, TDP1 cell CPT inconclusive
COC(=O)C1=C(c2cc3ccccc3s2)C[C@@H]2CC[C@H]1N2C(=O)N1CCOCC1	HT1080 IDH1KD tx 8.2µM, HT1080-NT tox 9.2µM, KB-3-1 tox inconclusive, DT40 TDP1 no CPT 7.3µM, TDP1 cell CPT 9.2µM
C=CCn1c(O)c(C(CC)=NC2CC2)c(=O)[nH]c1=O	none
O=C1NCN(c2ccccc2)C12CCN(C(c1ccccc1OC(F)(F)F)c1nnnn1C1CCCC1)CC2 (stereo unspecified)	KB-3-1 tox inconclusive, KB-V1 cytotox inconclusive, DT40 TDP1 no CPT inconclusive, TDP1 cell CPT inconclusive
O=C(Cc1ccccc1)N1CCN(Cc2ccc(F)cc2)CC1	none
COc1ccc2c(c1)CC1(CN2C)C(=O)NC(=O)N(CCc2ccccc2)C1=O (stereo unspecified)	KB-V1 cytotox inconclusive, DT40 TDP1 no CPT 5.8µM, TDP1 cell CPT inconclusive
CCCCn1nnnc1C(c1ccc(OC)cc1)N1CCC2(CC1)C(=O)NCN2c1ccccc1 (stereo unspecified)	HT1080 IDH1KD tx inconclusive, HT1080-NT tox inconclusive, DT40 TDP1 no CPT inconclusive, TDP1 cell CPT 18µM
CCOc1ccc(-n2c(O)c(N=Nc3c(C)n(C)n(-c4ccccc4)c3=O)c(=O)[nH]c2=O)cc1	none
CC(C)Cc1nc2cccnc2n1C1CCNCC1	none (no result: HT1080 IDH1KD tx, HT1080-NT tox)
COc1cc(CN2C(=O)NC(=O)C3(Cc4cc(C)ccc4N(C)C3)C2=O)cc(OC)c1 (stereo unspecified)	HT1080 IDH1KD tx inconclusive, HT1080-NT tox inconclusive, DT40 TDP1 no CPT 0.01µM, TDP1 cell CPT inconclusive

Screening results from PubChem.
